Hits are enriched below; roughly 9.2% of the tested compounds scored in any of these assays.
HttQ103 aggreg = mutant huntingtin aggregation inhibition. PC12 HttQ103-GFP aggregates, Acumen cytometry, 40 h. AID 1688. Potency, µM (series often up to 46.1 µM), actives largely listed as inhibitors. hit rate 1.1% among 220,000; active means well fitted curve in the direction sought with a large enough effect; inconclusive means small, poorly fitted or top-dose-only effect, or another doubt; inactive means no such curve, though single readings can be large; an effect the other way counts as inactive or inconclusive; further: nearly all actives have a fitted effect of over 60% in size
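PC12 cells stably carrying ecdysone-inducible HTT exon 1 Q103–GFP were induced with tebufenozide (100 nM final) and treated with library compounds in titration. GFP aggregates in lysates were counted by laser scanning cytometry.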
ALDH1A1 inh = inhibitors of human aldehyde dehydrogenase 1A1; Purified ALDH1A1, NADH fluorescence, propionaldehyde substrate; P00352; hit rate 7.3% among 220,000; Potency, µM (highest dose often 75.3 µM), usual class: inhibitors
Target sequence (P00352 whole entry, looked up): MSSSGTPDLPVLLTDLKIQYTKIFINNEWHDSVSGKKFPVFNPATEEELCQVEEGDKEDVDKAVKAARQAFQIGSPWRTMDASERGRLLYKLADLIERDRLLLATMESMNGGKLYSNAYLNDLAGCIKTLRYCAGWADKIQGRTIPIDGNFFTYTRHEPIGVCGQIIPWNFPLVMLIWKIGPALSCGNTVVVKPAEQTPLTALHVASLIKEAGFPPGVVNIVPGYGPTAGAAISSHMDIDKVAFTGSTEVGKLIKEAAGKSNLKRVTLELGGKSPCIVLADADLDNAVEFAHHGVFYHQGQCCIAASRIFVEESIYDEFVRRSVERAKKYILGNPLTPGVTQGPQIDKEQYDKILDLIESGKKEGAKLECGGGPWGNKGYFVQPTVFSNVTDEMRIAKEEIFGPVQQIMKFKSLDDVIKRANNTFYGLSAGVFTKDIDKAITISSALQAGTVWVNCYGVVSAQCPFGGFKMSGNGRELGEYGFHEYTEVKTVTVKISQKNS
JMJD2E inh = JMJD2E (human) inhibition; B2RXH2; JMJD2E catalytic domain, FDH-coupled NADH fluorescence (FDH is formaldehyde dehydrogenase); Potency, µM (series often up to 57.1 µM), most hits filed as inhibitors; hit rate 1.6% among 230,000; AID 2147; further: nearly all actives have a fitted effect of over 50% in size
HTT cytoprotect = protects HTT-Q103 PC12 cells, measured by ATP | Potency, µM (titrated, usually from 56.4 µM), hits mostly activators | hit rate 0.14% among 230,000 | PC12 HTT-Q103 induced, cytoprotection, ATP luminescence, 40 h; active means well fitted curve in the direction sought with a large enough effect; inconclusive means small, poorly fitted or top-dose-only effect, or another doubt; inactive means no such curve, though single readings can be large; an effect the other way counts as inactive or inconclusive; further: nearly all actives have a fitted effect of over 45% in size
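Rat PC12, Q103 Htt exon1-GFP fusion, ecdysone promoter; tebufenozide inducer 100 nM final; compound titration; qHTS, 1500 cells/well; ATPlite luminescent read.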
Lamin A splicing = changes lamin A minigene splicing in HeLa cells; HeLa LMNA splicing GFP/RFP minigene ratio, 48 h; Potency, µM (highest dose often 46.1 µM), actives largely listed as inhibitors; hit rate 0.01% among 200,000; AID 1487; active means well fitted inhibition curve with a large enough effect in the signal ratio, with a control signal flat, not every such curve was filed as active; inconclusive means small, poorly fitted or top-dose-only effect, or effect the other way, or a change in a side signal; the % refers to the signal ratio
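Read-out is the ratio of GFP to DsRed2 object intensity, acquired by 488 nm laser-scanning cytometry on HeLa lamin A-EGFP minigene reporter cells. Compound incubation 48 hrs at 37 °C in Opti-MEM with 2% FBS; DMSO 0.5% final.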
HPGD inh = HPGD (human) dehydrogenase inhibition | P15428 | purified HPGD, NADH fluorescence kinetic, PGE2 substrate | Potency, µM, actives largely listed as inhibitors | hit rate 4.3% among 150,000 | AID 894
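NADH formation kinetics: reaction with 30 uM PGE2 and 1 mM NAD+ (final), 20 nM enzyme, Tris-HCl pH 8 with Tween 20, after 15 min compound preincubation at room temperature. Fluorescence change, last versus first of five reads.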
A number is an active result; n = inactive; u = inconclusive; x = no result shown; ! = a repeat was not active; [ ] = another dose, or the depositor's remark. Unless noted, the call rests on the fitted dose curve; in most records, active means well fitted inhibition curve with a large enough effect (not every such curve was filed as active); inconclusive means small, poorly fitted or top-dose-only effect, or another doubt; inactive means no such curve, though single readings can be large or run the other way.

SMILES | HttQ103 aggreg | ALDH1A1 inh | JMJD2E inh | HTT cytoprotect | Lamin A splicing | HPGD inh
COc1cccc(C2(O)CCN(C(=O)C3CC3)CC2)c1 | n | 22µM | n | n | n | n
CCCC(=O)NC(c1ccc(OC)cc1)c1ccc2cccnc2c1O (centres undefined) | u | n | 22µM | n[10 µM] | u | x
CCCCC1=CC2=CC(=O)C(C)(OC(=O)CC)C(=O)C2=CN1C1CCCCC1 (centres undefined) | n[9.22 µM] | n[13.5 µM] | 28µM! | u | n[9.22 µM] | n
CNS(=O)(=O)c1c(C)cc(C)c(N(C)S(=O)(=O)c2ccccc2)c1C | n[9.22 µM] | n | n | n[10 µM] | n | x
O=C(N/N=C/c1cccc([N+](=O)[O-])c1)C1COc2ccccc2O1 (centres undefined) | n | u | n | n | x | x
CCc1ccc(C(=O)c2cncc(Br)c2)cc1 | 20µM | n | n | n | n | n
COc1ccc(C(=O)NCC(=O)NCC(=O)OCC(=O)c2cccs2)cc1 | n | 16µM | u | x | n | n
COc1ccccc1/C=C1/SC(=O)N(CCC(=O)Nc2ccc(S(=O)(=O)Nc3nccs3)cc2)C1=O | n | 25.1µM | u | n[10 µM] | n | n
COc1cccc([C@@H]2Oc3ccc(OC)cc3C(=O)[C@H]2OC(=O)NC2CCCC2)c1 | x | u | u | x | x | n
O=C(O)CCCN1C(=O)/C(=C\c2ccco2)SC1=S | n[9.22 µM] | u | u | n[10 µM] | n | x
CCCOc1ccc(C(=O)Nc2ccc(S(=O)(=O)Nc3cc(C)nc(C)n3)cc2)cc1 | n[9.22 µM] | u | n | n[10 µM] | u | x
C=CCc1c(C)nc(C)nc1N/N=C/c1ccccc1O | u | n | 3.2µM | n[10 µM] | n | n
COC(=O)CSc1nc2c(c(=O)n(C)c(=O)n2C)n1CCC(C)C | n | 13µM | n | n[10 µM] | n | 14µM
CCN1CCN(c2ccc(NC(=O)c3ccc([N+](=O)[O-])o3)cc2Cl)CC1 | 12.6µM | 20µM | n | n | u | x
O=C(Nc1ccc(S(=O)(=O)Nc2ncccn2)cc1)c1ccccc1NS(=O)(=O)c1ccc(F)cc1 | n | u | u | n | u | x
COc1ccc(NC(=O)C(c2ccc(OC)cc2)N(Cc2ccco2)C(=O)CC2NC(=O)NC2=O)cc1 (centres undefined) | n | n | n | n | x | x
O=C(CCSc1ccccc1)NCC1CCCO1 (centres undefined) | n | n | n | n | n | 16µM
CCCn1c2ccccc2c2nnc(SCC(=O)Nc3cc(C)on3)nc21 | n | u | n | n[10 µM] | n | n
CC(OC(=O)C1CC1)C(=O)Nc1ccc([N+](=O)[O-])cc1Cl (centres undefined) | n | n | n | 3.5µM | x | x
CCC(=O)NC(c1ccccc1OC)c1ccc2cccnc2c1O (centres undefined) | 3.2µM | n | 25µM | n[10 µM] | u | n
CCOC(=O)c1ccc(/C=C2/C=C(c3ccccc3)N(c3ccc(Cl)c(C(=O)O)c3)C2=O)cc1 | n | 11µM | n | x | u | n
OC(Cc1cccnc1)(Cc1cccnc1)c1cc2ccccc2[nH]1 | n | n | n | n[0.074 µM] | n | n
Cc1ccc(-n2c(C)cc(/C=C3\NC(=O)NC3=O)c2C)c(C)c1 | n | u | 25.1µM | x | u | u
Cc1ccc(C(C[N+](=O)[O-])n2nc(C)cc2C)cc1 (centres undefined) | n | u | n | n | n | 15.8µM
CCN(CC)c1ccc(C(=O)N/N=C(\C)c2ccc(OC)c(OC)c2)cc1 | n | u | n | n[10 µM] | n | u
SMILES | HttQ103 aggreg | ALDH1A1 inh | JMJD2E inh | HTT cytoprotect | Lamin A splicing | HPGD inh
COCCCN(C(=S)NC(=O)C12CC3CC(CC(C3)C1)C2)c1c(N)n(Cc2ccccc2)c(=O)[nH]c1=O | n[9.22 µM] | n | n | n | u | x
COC(=O)[C@@H]1CCCN1Cc1nc(Cc2ccc(OC)c(OC)c2)no1 | n[9.22 µM] | 0.891µM | n | n[10 µM] | x | x
CCOC(=O)C1CCCN(C(=O)c2ccc(C)cc2O)C1 (centres undefined) | n | u | n | n | n | 14µM
CC(C(O)c1ccc(O)cc1)N1CCC(Cc2ccccc2)CC1 (centres undefined) | n | n | n | 5µM! | u | n
COc1ccc(C)cc1-n1nnnc1SCc1nc2ccccc2s1 | n | 11.2µM | n | n | u | n
CC1CN(CCOCCSc2ccccc2)CC(C)O1 (centres undefined) | n | n | n | n[10 µM] | n | x
O=C(CSc1nc2[nH]ncc2c(=O)n1-c1ccccc1)NCc1cccs1 | n | u | n | n | x | x
C/C(=N\Nc1cc(-c2ccccc2)nc(-c2ccccc2)n1)c1ccc(O)c(C)c1 | n | n | n | n[10 µM] | n | u
Cc1cc(S(=O)(=O)N2CCCC2)ccc1OCC(=O)NCc1ccco1 | u | 10µM | n | n | n | u
Cc1cc(O)c(C(C)C)cc1N=C1CSC(=O)N1 | n | 13µM | n | n | n | 32µM
Cc1ccc[n+](CC(=O)Nc2nc3ccccc3s2)c1 | x | 14.1µM | n | x | x | x
C[C@H](O)[C@H](O)[C@@H](O)c1cnc2nc(N)[nH]c(=O)c2n1 | x | x | x | n | x | x
Cc1ccc(C(=O)NC(C)CCc2ccccc2)cc1[N+](=O)[O-] (centres undefined) | n | u | n | n | n | n
COc1ccc(N(C)C(=S)Nc2ccc3nc(C)c(C)nc3c2)cc1 | n | 10µM | u | n[10 µM] | n | n
CC(=O)c1cccc(OCC(=O)c2cc(C)n(-c3cc(C)on3)c2C)c1 | 12.6µM | n | n | n | u | n
COc1ccc2ccccc2c1/C=C\C(=O)c1ccccc1 | x | n[13.5 µM] | x | n[10 µM] | x | n
CSc1ccccc1C(=O)NCc1ccc2c(c1)OCO2 | n | n | n | n[1.9 µM] | n | 0.501µM
Cc1ccc(-n2c(C)cc(C(=O)NS(=O)(=O)c3ccc(C)cc3)c2C)cc1 | n | n | n | n[10 µM] | n | n
COc1ccc(COC(=O)Nc2cn(C)nc2C(F)(F)F)cc1 | n | n | n | n | x | x
C=CCOn1c(=O)c(C)[n+]([O-])c2ccccc21 | n | u | u | n[10 µM] | n | n
COC(=O)c1c(NC(=O)c2ccccc2)sc(C(N)=O)c1C | n[9.22 µM] | u | u | n[10 µM] | u | x
CN[C@@H]1[C@H](O[C@@H]2O[C@H](C)[C@@](O)(CO)[C@H]2O[C@H]2[C@H](O)[C@H](O)[C@H](N=C(N)N)[C@@H](O)[C@@H]2N=C(N)N)O[C@@H](CO)[C@H](O)[C@H]1O | x | 10µM | x | n | x | n

High-throughput results (PubChem)
